Among all 5,500 compounds or so, about 2,000 (36%) were called active. Not shown: some 18% with an inconclusive outcome. No stated cut-off is given here; in the data, active means normalized growth mostly below about 0.91 (no sharp cut-off); inconclusive means no clear call, values can overlap the other calls; inactive means mostly above about 0.92. Some of the results follow.
Test: chemical genetic growth profiling, strain panel (AID 1159580);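 further: tested at 20 µM; growth read once vehicle control cultures reached saturation at 30 °C; 1 = growth at the plate median or of vehicle wells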
Conditions: growth OD

Measured: normalized growth

C=C[C@@](C)(O)CCC1C(=C)C[C@H](O)C2C(C)(C)CCCC12C (some centres not stated)
inactive: S. cerevisiae deletion strains, locus YJR075W, strain HOC1, stronger effect = lower value 1.01 | S. cerevisiae deletion strains, locus YKL009W, strain mrt4, stronger effect = lower value 1.01 | S. cerevisiae deletion strains, locus YKL068W, stronger effect = lower value 1.01 | S. cerevisiae deletion strains, locus YKL085W, strain MDH1 (second series), stronger effect = lower value 1.02 | S. cerevisiae deletion strains, locus YKL085W, strain MDH1, stronger effect = lower value 1.02 | S. cerevisiae deletion strains, locus YKL160W, strain elf1, stronger effect = lower value 0.981 | S. cerevisiae deletion strains, locus YKL190W, strain CNB1, stronger effect = lower value 1.01 | S. cerevisiae deletion strains, locus YKR001C, strain vps1, stronger effect = lower value 1.01 | S. cerevisiae deletion strains, locus YKR026C, strain gcn3, stronger effect = lower value 0.992 | S. cerevisiae deletion strains, locus YKR091W, strain srl3, stronger effect = lower value 0.991 | S. cerevisiae deletion strains, locus YLL001W, strain dnm1, stronger effect = lower value 0.97 | S. cerevisiae deletion strains, locus YLL026W, stronger effect = lower value 0.998 | S. cerevisiae deletion strains, locus YLL041C, strain sdh2, stronger effect = lower value 0.984 | S. cerevisiae deletion strains, locus YLR027C, strain aat2, stronger effect = lower value 0.995 | S. cerevisiae deletion strains, locus YLR039C, strain RIC1, stronger effect = lower value 0.949 | S. cerevisiae deletion strains, locus YLR058C, strain SHM2, stronger effect = lower value 1.01 | S. cerevisiae deletion strains, locus YLR102C, strain apc9, stronger effect = lower value 1.03 | S. cerevisiae deletion strains, locus YLR113W, strain HOG1, stronger effect = lower value 0.867 | S. cerevisiae deletion strains, locus YLR221C, strain rsa3, stronger effect = lower value 0.968 | S. cerevisiae deletion strains, locus YLR258W, strain gsy2, stronger effect = lower value 0.983 | S. cerevisiae deletion strains, locus YLR262C, strain YPT6 (second series), stronger effect = lower value 0.876 | S. cerevisiae deletion strains, locus YLR262C, strain YPT6, stronger effect = lower value 0.943 | S. cerevisiae deletion strains, locus YLR268W, strain sec22, stronger effect = lower value 1.01 | S. cerevisiae deletion strains, locus YLR320W, strain mms22, stronger effect = lower value 0.946 | S. cerevisiae deletion strains, locus YLR330W, strain CHS5, stronger effect = lower value 1.01 | S. cerevisiae deletion strains, locus YLR342W, strain FKS1 (second series), stronger effect = lower value 0.985 | S. cerevisiae deletion strains, locus YLR342W, strain FKS1, stronger effect = lower value 0.976 | S. cerevisiae deletion strains, locus YLR357W, strain rsc2, stronger effect = lower value 1.01 | S. cerevisiae deletion strains, locus YLR370C, strain arc18, stronger effect = lower value 0.976 | S. cerevisiae deletion strains, locus YLR371W, strain rom2, stronger effect = lower value 1.04 | S. cerevisiae deletion strains, locus YLR384C, strain iki3, stronger effect = lower value 0.98 | S. cerevisiae deletion strains, locus YLR418C, strain cdc73, stronger effect = lower value 0.994 | S. cerevisiae deletion strains, locus YML016C, strain PPZ1, stronger effect = lower value 1 | S. cerevisiae deletion strains, locus YML032C, strain rad52, stronger effect = lower value 1.05 | S. cerevisiae deletion strains, locus YML120C, strain ndi1, stronger effect = lower value 0.99 | S. cerevisiae deletion strains, locus YML124C, strain tub3, stronger effect = lower value 1.02 | S. cerevisiae deletion strains, locus YMR058W, strain fet3, stronger effect = lower value 0.995 | S. cerevisiae deletion strains, locus YMR078C, strain ctf18, stronger effect = lower value 1.03 | S. cerevisiae deletion strains, locus YMR125W, strain sto1, stronger effect = lower value 1.01 | S. cerevisiae deletion strains, locus YMR129W, stronger effect = lower value 0.985 | S. cerevisiae deletion strains, locus YMR205C, strain PFK2, stronger effect = lower value 0.934 | S. cerevisiae deletion strains, locus YMR223W, strain ubp8, stronger effect = lower value 1.02 | S. cerevisiae deletion strains, locus YMR231W, strain pep5, stronger effect = lower value 0.999 | S. cerevisiae deletion strains, locus YMR263W, strain SAP30, stronger effect = lower value 1.01 | S. cerevisiae deletion strains, locus YMR307W, strain GAS1, stronger effect = lower value 1.01 | S. cerevisiae deletion strains, locus YNL067W, strain RPL9B, stronger effect = lower value 0.996 | S. cerevisiae deletion strains, locus YNL071W, strain lat1, stronger effect = lower value 0.928 | S. cerevisiae deletion strains, locus YNL128W, strain TEP1, stronger effect = lower value 1.01 | S. cerevisiae deletion strains, locus YNL153C, strain GIM3, stronger effect = lower value 1.01 | S. cerevisiae deletion strains, locus YNL183C, strain NPR1, stronger effect = lower value 0.923 | S. cerevisiae deletion strains, locus YNL209W, strain ssb2, stronger effect = lower value 0.998 | S. cerevisiae deletion strains, locus YNL233W, strain BNI4, stronger effect = lower value 1.02 | S. cerevisiae deletion strains, locus YNL248C, strain rpa49, stronger effect = lower value 0.984 | S. cerevisiae deletion strains, locus YNL250W, strain rad50, stronger effect = lower value 1.03 | S. cerevisiae deletion strains, locus YNL271C, strain bni1, stronger effect = lower value 1.03 | S. cerevisiae deletion strains, locus YNL298W, strain CLA4, stronger effect = lower value 1.02 | S. cerevisiae deletion strains, locus YNL307C, strain MCK1, stronger effect = lower value 1 | S. cerevisiae deletion strains, locus YNL322C, strain KRE1 (second series), stronger effect = lower value 0.986 | S. cerevisiae deletion strains, locus YNL322C, strain KRE1, stronger effect = lower value 1.01 | S. cerevisiae deletion strains, locus YNR049C, strain mso1, stronger effect = lower value 0.994 | S. cerevisiae deletion strains, locus YNR052C, strain pop2, stronger effect = lower value 1.02 | S. cerevisiae deletion strains, locus YOL006C, strain TOP1, stronger effect = lower value 0.935 | S. cerevisiae deletion strains, locus YOL012C, strain htz1 1.27 | S. cerevisiae deletion strains, locus YOL147C, strain pex11, stronger effect = lower value 1.02 | S. cerevisiae deletion strains, locus YOR001W, strain rrp6, stronger effect = lower value 0.984 | S. cerevisiae deletion strains, locus YOR061W, strain CKA2, stronger effect = lower value 1.01 | S. cerevisiae deletion strains, locus YOR069W, strain VPS5, stronger effect = lower value 1.01 | S. cerevisiae deletion strains, locus YOR070C, strain gyp1, stronger effect = lower value 0.986 | S. cerevisiae deletion strains, locus YOR080W, strain dia2, stronger effect = lower value 0.998 | S. cerevisiae deletion strains, locus YOR083W, strain WHI5, stronger effect = lower value 0.964 | S. cerevisiae deletion strains, locus YOR106W, strain vam3, stronger effect = lower value 0.978 | S. cerevisiae deletion strains, locus YOR136W, strain idh2, stronger effect = lower value 1.03 | S. cerevisiae deletion strains, locus YOR144C, strain elg1, stronger effect = lower value 1.02 | S. cerevisiae deletion strains, locus YOR184W, strain ser1, stronger effect = lower value 1.01 | S. cerevisiae deletion strains, locus YOR231W, strain MKK1, stronger effect = lower value 0.923 | S. cerevisiae deletion strains, locus YOR265W, strain rbl2, stronger effect = lower value 0.992 | S. cerevisiae deletion strains, locus YOR270C, strain vph1, stronger effect = lower value 0.886 | S. cerevisiae deletion strains, locus YOR290C, strain snf2, stronger effect = lower value 0.934 | S. cerevisiae deletion strains, locus YOR316C, strain cot1, stronger effect = lower value 1.03 | S. cerevisiae deletion strains, locus YPL051W, strain arl3, stronger effect = lower value 0.975 | S. cerevisiae deletion strains, locus YPL055C, strain LGE1, stronger effect = lower value 1.01 | S. cerevisiae deletion strains, locus YPL078C, strain atp4, stronger effect = lower value 0.978 | S. cerevisiae deletion strains, locus YPL106C, strain sse1, stronger effect = lower value 1.03 | S. cerevisiae deletion strains, locus YPL240C, strain hsp82, stronger effect = lower value 0.984 | S. cerevisiae deletion strains, locus YPL241C, strain CIN2, stronger effect = lower value 1.01 | S. cerevisiae deletion strains, locus YPL256C, strain CLN2, stronger effect = lower value 0.953 | S. cerevisiae deletion strains, locus YPR119W, strain clb2, stronger effect = lower value 1.03 | S. cerevisiae deletion strains, locus YPR141C, strain kar3, stronger effect = lower value 1.03 | S. cerevisiae deletion strains, locus YPR163C, strain tif3, stronger effect = lower value 1.02 | S. cerevisiae deletion strains, locus YPR167C, strain met16, stronger effect = lower value 1.02 | S. cerevisiae deletion strains, strain wtn01, stronger effect = lower value 1.02 | S. cerevisiae strains, strain wild type, stronger effect = lower value 1.01
